FLuc counter: firefly luciferase modulation, counter-screen for miR-21 project. P08659. purified FLuc, Km substrates, luminescence inhibition. Potency, µM (titrated, usually from 57.5 µM), for the others: at the highest dose activity change, negative = inhibition, usual class: inhibitors. actives 6.9% (n = 360,000). AID 588342;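 note: plate controls were vehicle for no effect and reference inhibitor for full effect; nearly all actives have a fitted effect of over 55% in size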
Target sequence (P08659 whole entry, looked up): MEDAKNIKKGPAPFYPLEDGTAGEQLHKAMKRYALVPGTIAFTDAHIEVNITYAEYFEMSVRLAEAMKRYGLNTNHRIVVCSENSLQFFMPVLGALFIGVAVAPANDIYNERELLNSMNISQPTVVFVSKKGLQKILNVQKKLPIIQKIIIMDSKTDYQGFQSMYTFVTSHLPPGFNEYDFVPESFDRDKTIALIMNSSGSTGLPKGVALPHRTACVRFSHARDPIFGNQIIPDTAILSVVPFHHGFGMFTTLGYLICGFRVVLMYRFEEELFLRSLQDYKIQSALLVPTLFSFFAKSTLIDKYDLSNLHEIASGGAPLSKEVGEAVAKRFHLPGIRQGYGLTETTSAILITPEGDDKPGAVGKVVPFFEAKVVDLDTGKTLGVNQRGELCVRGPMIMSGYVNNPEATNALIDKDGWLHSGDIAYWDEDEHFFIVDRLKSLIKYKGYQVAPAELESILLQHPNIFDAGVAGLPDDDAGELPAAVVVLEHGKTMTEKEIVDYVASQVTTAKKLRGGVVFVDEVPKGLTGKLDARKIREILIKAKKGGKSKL
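Purified P. pyralis luciferase, 10 nM final, with Km-level 10 uM D-luciferin and 10 uM ATP in 50 mM Tris acetate pH 7.5, 10 mM Mg acetate, 0.01% Tween-20, 0.05% BSA; 6-point qHTS titration about 60 µM downward; luminescence read.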
NPC1 prom act: NPC1 promoter activation; Huh7 NPC1 promoter luciferase reporter, 24 h; Potency, µM (top dose mostly 9.22 µM), for inactives: top-dose activation, most hits filed as activators; actives 2.4% (n = 320,000); note: % of control where 0% means no effect; nearly all actives have a fitted effect of over 60% in size
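In 1536-well qHTS, Huh7 cells harboring an NPC1 promoter–luciferase construct received compound for 24 h; activation was quantified by luminescence following luciferase reagent addition.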
ELG1 genotox: inducers of genotoxicity in HEK293T ELG1-luciferase cells. Potency, µM (top dose mostly 46 µM), for the others: at the top dose activity change, positive = activation, actives largely listed as activators. HEK293T ELG1-luciferase reporter, luminescence, 16 h. actives 1.3% (n = 330,000). AID 504466; note: % of control where 0% means no effect; nearly all actives have a fitted effect of over 60% in size
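Reporter readout depends on ELG1 protein level, which increases with genetic stress. After 16 hr compound exposure at 37 °C, luciferase activity was quantified using ONE-Glo.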
Rab9 promoter act: activates the Rab9 promoter; Huh7 Rab9 promoter-luciferase reporter, luminescence, 24 h; Potency, µM (titrated, usually from 9.22 µM), inactives show at the top dose activation, negative = inhibition, actives largely listed as activators; actives 2.8% (n = 320,000); note: % of control where 0% means no effect; nearly all actives have a fitted effect of over 60% in size
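Huh7 reporter line, Rab9 promoter upstream of luciferase. Compound exposure 24 h at 37 °C in reduced-serum medium with 10% FBS. Read-out: luminescence.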
Luc counter: counter-screen: inhibitors of Kinase-Glo firefly luciferase. Q27757. Kinase-Glo luciferase, ATP luminescence, 8 min. Potency, µM (highest dose often 38.3 µM), for the others: top-dose activity change, negative = inhibition, most hits filed as inhibitors. actives 0.28% (n = 200,000). AID 1379; note: % is set by controls: 0 for no effect and ±100 for the full control effect; nearly all actives have a fitted effect of over 60% in size
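Kinase-Glo luciferase light output from ATP and luciferin was measured with 10 uM ATP, within the enzyme's linear range. Buffer: 50 mM imidazole pH 7.2, 50 mM KCl, 7 mM MgCl2, 0.01% Tween 20, 0.05% BSA; luminescence read after 8 min at ambient temperature.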
SMN2 splice up: increases expression of the SMN2 splice variant | HEK293 SMN2-luciferase splicing reporter, luminescence, 30-36 h | actives 2.8% (n = 210,000) | Potency, µM (doses to about 46.1 µM), for the others: top-dose activity change, positive = activation, hits mostly activators; note: % of control where 0% means no effect; nearly all actives have a fitted effect of over 55% in size
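qHTS luciferase splicing reporter: luminescence rises when SMN2 exon 7 is included in transfected HEK293 cells. Compound exposure lasted 30-36 h at 37C, with 4.5 mM final sodium butyrate as control, followed by a ONE-Glo read.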
The depositor's hits bear a star; ? = inconclusive; . = no result shown; [ ] = remark or other dose. Hits are enriched below; roughly 7.5% of the tested compounds scored in any of these assays. Calls come from the whole dose curve; as a rule, active = well fitted curve in the direction sought with a large enough effect; inconclusive = small, poorly fitted or top-dose-only effect, or another doubt; inactive = no such curve, though single readings can be large; an effect the other way counts as inactive or inconclusive. Potency is the fitted concentration of half-maximal effect.

SMILES	FLuc counter	NPC1 prom act	ELG1 genotox	Rab9 promoter act	Luc counter	SMN2 splice up
Cc1ccc(C2=NN3C(=O)c4ccccc4C3C2)cc1 (stereo unspecified)	16.9µM*	?	?	?	.	.
Cc1cc(C)c(Cn2c(CCNC(=O)c3ccco3)nc3ccccc32)c(C)c1	-5.1%	.	.	.	.	-13.0%
Cc1nn2c(=O)cc(COC(=O)c3c(F)cccc3Cl)nc2s1	?	3.98µM*	?	3.98µM*	.	.
Cc1nn2c(C)c(C(=O)NCc3ccco3)cnc2c1-c1ccccc1	-1.2%	.	.	.	.	.
CC/C=C\C/C=C\C/C=C\C/C=C\C/C=C\C/C=C\CCC(=O)NCCCC(=O)O	.	.	.	.	1.9%	-7.9%
CC(Sc1nnc(NC2CC2)s1)C(=O)Nc1ccc(S(N)(=O)=O)cc1 (stereo unspecified)	.	.	1.3%	.	.	.
O=c1oc(-c2cccs2)nc2scc(-c3cccs3)c12	7.57µM*	7.0%	0.1%	13.9%	4.1%	11.2µM*
COC(=O)c1ccc(-c2nc3cc(N)ccc3o2)cc1	1.2µM*	21.6%	?	?	-6.9%	?
COc1ccc2c(c1)oc(=O)c1cc(OC)ccc12	3.01µM*	2.51µM*	10.3µM*	2.51µM*	.	.
Cc1cc(C)c(-c2csc(NC(=O)C3=COCCO3)n2)cc1C	19µM*	12.9%	1.0%	7.5%	.	.
CCOC(=O)c1c(NC(=O)c2noc3c2CC(C(C)(C)C)CC3)sc2c1CCCC2 (stereo unspecified)	-16.9%	.	.	.	.	-0.8%
Cc1cccc(C)c1-n1cccc1/C=C1/C(=N)N2C(=NC1=O)SN=C2S(C)(=O)=O	23.9µM*	-1.5%	0.0%	-3.2%	3.0%	-37.4%
Cc1cc(Nc2cccc(C(F)(F)F)c2)nc2ccc(NC(=O)c3cccc(Cl)c3)cc12	1.9%	.	.	.	.	.
COCCN1Cc2cccc(C(=O)Nc3cccc(OC)c3)c2C1=O	-16.4%	-0.9%	2.4%	9.7%	3.1%	-31.9%
COc1cc(C2Nc3cc(Cl)c(S(N)(=O)=O)cc3S(=O)(=O)N2)cc(OC)c1OC (stereo unspecified)	2.3%	-1.1%	2.0%	-4.7%	0.0%	-11.6%
O=C1ON=C(c2ccc(Cl)cc2)/C1=C/c1ccc(O)cc1	10.7µM*	-4.9%	?	-9.5%	1.3%	-0.5%
O=C1ON=C(c2ccccc2)/C1=C/c1ccc(O)cc1	?	-3.6%	?	-0.6%	.	.
CCCNc1ccc(C(=O)OCC)cc1[N+](=O)[O-]	26.9µM*	?	?	?	-1.1%	-10.6%
CCOc1ccccc1NC(=O)C1CCN(S(=O)(=O)c2c(C)noc2/C=C/c2ccc(C)cc2)CC1	-0.5%	.	.	.	.	.
Cc1ccc(NC(=O)C(=O)NCC(c2cccnc2)N2CCN(Cc3ccccc3)CC2)cc1 (stereo unspecified)	5.1%	.	.	.	.	.
O=C(CCCCCNC(=O)N1CCn2c1nc1ccccc12)NCc1ccccc1Cl	15.1µM*	-7.3%	-3.4%	0.2%	.	.
Cn1c(-c2ccccc2)cc2c3no[n+]([O-])c3ccc21	13.5µM*	?	4.8%	-27.7%	3.6%	-79.9%
Cn1cc(C(c2ccccc2)c2ccc(Cl)s2)c2ccccc21 (stereo unspecified)	-7.9%	.	.	.	.	-16.8%
COc1ccc2oc(-c3ccccc3)c(C(=O)O)c2c1	-4.6%	-0.9%	4.6%	-3.8%	.	.
Cc1ccc(CNC(=O)c2oc3ccc(S(=O)(=O)N4CCOCC4)cc3c2C)cc1	3.4%	0.5%	-19.7%	-1.4%	-3.6%	5.62µM*
SMILES	FLuc counter	NPC1 prom act	ELG1 genotox	Rab9 promoter act	Luc counter	SMN2 splice up
CCc1nnc(NC(=O)c2cc(-c3ccc(C)o3)nc3ccccc23)s1	10.7µM*	-0.6%	-0.9%	2.2%	.	.
CCS(=O)(=O)c1ccccc1C(=O)N1CCN(c2nc3ccccc3s2)CC1	-4.3%	.	.	.	.	.
O=C(O)c1cccc(Cn2c(Cl)c(/C=N/NC(=O)c3ccccc3O)sc2=O)c1	19µM*	1.7%	0.7%	4.2%	.	.
CCOc1ccccc1Nc1nc(-c2sc(NC(=O)c3ccco3)nc2C)cs1	-12.9%	-6.7%	-9.8%	3.3%	-5.3%	-38.0%
CN(C)/C=C/c1onc(-c2ccccc2Cl)c1C#N	23.9µM*	?	?	?	-1.7%	24.1%
Clc1ccc2nc(-c3ccc(Cl)nc3)[nH]c2c1	12µM*	2.24µM*	?	17.1%[1.84 µM]	.	.
O=C(CCOc1ccccc1)Nc1ccc(Br)cc1	?	?	17.1%	3.16µM*	.	.
CC(C)NC(=O)c1cc(-c2cccs2)nc2ccccc12	-10.7%	-2.5%	-10.8%	0.0%	.	.
COc1ccc(CNc2ccc(C)c(C)c2)cc1	15.1µM*	?	?	?	1.3%	25.3%
FC(F)(F)c1ccc(-c2noc(-c3ccccc3Br)n2)cc1	10.7µM*	.	.	.	.	.
CC(=O)c1ccc(NC(=O)CSc2nc(-c3ccccc3C)nc3c2c(=O)n(C)c(=O)n3C)cc1	0.1%	.	.	.	.	.
O=c1c2ccccc2cnn1-c1ccc(Br)cc1	3.38µM*	0.708µM*	?	1.58µM*	-12.4%	2.82µM*
COc1ccc2c(c1)C(=NNc1ccc(C(=O)O)cc1)c1cc(OC)ccc1-2	6.01µM*	2.3%	2.0%	7.1%	.	.
Cc1ccc(S(=O)(=O)N(CC(=O)Nc2ccc3c(c2)OCO3)c2cc(Cl)cc(Cl)c2)cc1	-1.6%	.	.	.	.	7.6%
CN(C)c1ccc(/C=C/C(=O)c2ccc3c(c2)OCO3)cc1	2.69µM*	?	?	?	.	.
COc1cccc(Cn2c(=O)c(-c3ccccc3)nc3cnc(N(C)C)nc32)c1	.	.	.	.	-3.3%	-1.5%
COc1ccc(-c2csc(NC(=O)C3CC(=O)N(c4ccc5c(c4)OCCO5)C3)n2)cc1 (stereo unspecified)	-14.4%	-4.2%	-3.7%	-2.5%	.	.
COc1ccc(-c2nc(C#N)c(N3CCCCC3)o2)cc1	?	1.0%	-4.4%	1.2%[1.84 µM]	.	.
COc1cc(NC(=O)CCc2c(C)nc3c(-c4ccc(F)cc4)c(C)nn3c2C)cc(OC)c1OC	-0.2%	.	.	.	.	-12.8%
Cc1cccc(/C=N/NC(=O)c2cc(Br)ccc2O)n1	23.9µM*	10.2%	?	18.8%	.	.
Cc1ccc(-c2cc(C(=O)n3cnc4ccccc43)c3ccccc3n2)cc1C	3.01µM*	?	11.7%	?	-4.1%	21.3%
CCN1CCc2nc3sc(C(=O)Nc4cccc(Cl)c4C)c(N)c3cc2C1	6.4%	.	.	.	.	14.3%
O=C(Oc1cccc(-c2cnc3ccccc3n2)c1)c1ccco1	23.9µM*	?	?	3.16µM*	-1.1%	12.6µM*
Cc1ccc(N2CC(NC(=O)c3cc4ccccc4o3)CC2=O)cc1 (stereo unspecified)	7.0%	.	.	.	.	.
O=C(Nc1ccc(F)cc1F)c1cc(-c2ccco2)on1	4.26µM*	-7.8%	?	7.0%	3.6%	-17.2%
Cc1ccc(C)c(N2CCN(C(=O)CN3C(=O)COc4ccc(S(=O)(=O)N5CCCC5)cc43)CC2)c1	-0.2%	.	.	.	.	-9.7%

Screening data deposited in PubChem by National Center for Advancing Translational Sciences (NCATS).
